What all share (conditions): mRNA level, 48 h; actives raise or lower the signal
Read-out in test [1]: Apoptosis regulator Bcl-2 (Homo sapiens) (UniProt P10415)
The test can be described thus: LTEA_HepaRG_BCL2: Life Technologies and Expression Analysis (LTEA) Assay for Bcl-2 gene using HepaRG (AID 2283475). In short, it runs like this:
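Each chemical was tested in duplicate on HepaRG cultures held in serum-free induction medium for 48 h, highest concentration 100 uM with half-log dilutions. Transcript levels came from multiplexed qRT-PCR, normalised to housekeeping genes; activity was scored in either direction relative to DMSO.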

Read-out in test [2]: Bcl-2 (BID) gene, BID (gene 637)
The test can be described thus: LTEA_HepaRG_BID: Life Technologies and Expression Analysis (LTEA) Assay for Bcl-2 (BID) gene using HepaRG (AID 2283476). In short, it runs like this: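 Assay used HepaRG hepatic cells treated 48 h in serum-free medium with half-log dilutions from 100 uM. Endpoint: BID mRNA, qRT-PCR, normalized to ACTB/GAPDH/POLR2A.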

Read-out in a further test: Caspase-3 (Homo sapiens) (UniProt P42574)
In words: LTEA_HepaRG_CASP3: Life Technologies and Expression Analysis (LTEA) Assay for cysteine-aspartic acid protease (CASP3) using HepaRG (AID 2283477). In short, it runs like this: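 Differentiated human HepaRG cells in serum-free induction medium were exposed 48 h to 8-point half-log concentrations from 100 uM (0.5% DMSO vehicle). CASP3 mRNA was measured by qRT-PCR, normalised to ACTB, GAPDH and POLR2A, with bidirectional fitting against DMSO.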

Read-out in test [3]: Cytochrome P450 (CYP24A1), CYP24A1 (gene 1591)
The test can be described thus: LTEA_HepaRG_CYP24A1: Life Technologies and Expression Analysis (LTEA) Assay for Cytochrome P450 (CYP24A1) using HepaRG (AID 2283478). In short, it runs like this: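 Differentiated HepaRG cells, pre-cultured 48 h, were exposed in duplicate for 48 h in serum-free induction medium to 8 half-log concentrations (top 100 uM, 0.5% DMSO). CYP24A1 mRNA was quantified by TaqMan qRT-PCR, normalized to ACTB/GAPDH/POLR2A, fitted bidirectionally versus DMSO.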

Read-out in test [4]: Cytochrome P450 (CYP1A2), CYP1A2 (gene 1544)
In words: LTEA_HepaRG_CYP1A2: Life Technologies and Expression Analysis (LTEA) Assay for Cytochrome P450 (CYP1A2) using HepaRG (AID 2283479). The procedure, abridged: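 Differentiated human HepaRG cells in serum-free induction medium were exposed in duplicate for 48 h to 8-point half-log concentrations up to 100 uM in 0.5% DMSO. CYP1A2 mRNA measured by qRT-PCR, normalized to ACTB, GAPDH, POLR2A; bidirectional fit vs DMSO.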

Read-out in test [5]: cysteine-aspartic acid protease (CASP8), CASP8 (gene 841)
In words: LTEA_HepaRG_CASP8: Life Technologies and Expression Analysis (LTEA) Assay for cysteine-aspartic acid protease (CASP8) using HepaRG (AID 2283480). The procedure, abridged: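 qRT-PCR readout of CASP8 mRNA, normalized to three housekeeping genes, after 48 h chemical exposure of HepaRG cells; 8-point half-log series, top 100 uM, 0.5% DMSO vehicle. Bidirectional curve fitting against DMSO baseline.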

Read-out in test [6]: Cytochrome P450 (CYP2B6), CYP2B6 (gene 1555)
In words: LTEA_HepaRG_CYP2B6: Life Technologies and Expression Analysis (LTEA) Assay for Cytochrome P450 (CYP2B6) using HepaRG (AID 2283481). The procedure, abridged: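 Differentiated HepaRG cells, serum-free induction medium, exposed 48 h in duplicate to 8-point half-log concentrations from 100 uM in 0.5% DMSO. CYP2B6 mRNA by qRT-PCR, normalized to ACTB, GAPDH, POLR2A; bidirectional fit versus DMSO.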

Read-out in test [7]: Cytochrome P450 2C19 (Homo sapiens) (UniProt P33261)
In words: LTEA_HepaRG_CYP2C19: Life Technologies and Expression Analysis (LTEA) Assay for CYP2C19 using HepaRG (AID 2283482). In short, it runs like this: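 Differentiated human HepaRG cells were exposed for 48 h in serum-free induction medium to 8 concentrations (top 100 uM, half-log steps, 0.5% DMSO). CYP2C19 mRNA was measured by qRT-PCR, normalized to ACTB/GAPDH/POLR2A, and fitted bidirectionally against DMSO.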

Read-out in another test: CYP2C8 (gene 1558)
In words: LTEA_HepaRG_CYP2C8: Life Technologies and Expression Analysis (LTEA) Assay for CYP2C8 using HepaRG (AID 2283483). In short, it runs like this:
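HepaRG (human liver line), 48 h chemical exposure, 8-pt half-log series from 100 uM, 0.5% DMSO vehicle. Readout: CYP2C8 transcript by qRT-PCR, housekeeping-normalized. Bidirectional fit vs DMSO baseline.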

Read-out in another test: CYP2C9 (gene 1559)
The test can be described thus: LTEA_HepaRG_CYP2C9: Life Technologies and Expression Analysis (LTEA) Assay for CYP2C9 using HepaRG (AID 2283484). In short, it runs like this: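 HepaRG, 48 h dosing, 8-pt half-log series, top 100 uM, 0.5% DMSO vehicle. Read-out: CYP2C9 transcript by TaqMan qRT-PCR, housekeeping-normalized (ACTB/GAPDH/POLR2A). Gain or loss fitted vs DMSO baseline.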

Read-out in another test: CYP2E1 (gene 1571)
The test can be described thus: LTEA_HepaRG_CYP2E1: Life Technologies and Expression Analysis (LTEA) Assay for CYP2E1 using HepaRG (AID 2283485). In short, it runs like this:
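Assay uses 48 h exposure of HepaRG hepatic cells, eight concentrations to 100 uM. Expression of CYP2E1 is quantified by TaqMan qRT-PCR with ACTB, GAPDH and POLR2A normalization; curves fitted in both directions relative to vehicle.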

Read-out in a further test: CYP4A11 (gene 1579)
In words: LTEA_HepaRG_CYP4A11: Life Technologies and Expression Analysis (LTEA) Assay for CYP4A11 using HepaRG (AID 2283486). The procedure, abridged:
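Differentiated HepaRG cells, serum-free induction medium, exposed 48 h in duplicate to 8-point half-log series from 100 uM in 0.5% DMSO. CYP4A11 mRNA measured by qRT-PCR, normalized to ACTB, GAPDH, POLR2A; bidirectional fit versus DMSO.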

Read-out in test [8]: Cytochrome P450 3A4 (Homo sapiens) (UniProt P08684)
The test can be described thus: LTEA_HepaRG_CYP3A4: Life Technologies and Expression Analysis (LTEA) Assay for CYP3A4 using HepaRG (AID 2283487). The procedure, abridged: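 HepaRG, 48 h exposure, 8-pt CRC from 100 uM (half-log), 0.5% DMSO, duplicates; serum-free induction medium. Readout: CYP3A4 mRNA, qRT-PCR, ACTB/GAPDH/POLR2A normalization. Bidirectional fit vs DMSO.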

Read-out in test [9]: DNA damage-inducible transcript 3 (DDIT3), DDIT3 (gene 1649)
The test can be described thus: LTEA_HepaRG_DDIT3: Life Technologies and Expression Analysis (LTEA) Assay for DNA damage-inducible transcript 3 (DDIT3) using HepaRG (AID 2283488). In short, it runs like this:
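Eight-point concentration-response (100 uM highest, half-log dilutions) in HepaRG, 48 h, duplicate wells. Endpoint: qRT-PCR mRNA, normalized (ACTB, GAPDH, POLR2A), bidirectional fitting with DMSO as baseline.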

Read-out in test [10]: Pro-epidermal growth factor (Homo sapiens) (UniProt P01133)
In words: LTEA_HepaRG_EGF: Life Technologies and Expression Analysis (LTEA) Assay for Epidermal growth factor (EGF) using HepaRG (AID 2283489). The procedure, abridged: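 Differentiated human HepaRG cells, plated 48 h then switched to serum-free induction medium, were exposed for 48 h to test chemicals (8-point half-log series, top 100 uM, 0.5% DMSO). EGF mRNA was quantified by qRT-PCR, normalized to ACTB, GAPDH, POLR2A.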

Read-out in test [11]: Early growth response protein 1 (EGR1) transcription factor, EGR1 (gene 1958)
In words: LTEA_HepaRG_EGR1: Life Technologies and Expression Analysis (LTEA) Assay for Early growth response protein 1 (EGR1) transcription factor using HepaRG (AID 2283490). In short, it runs like this:
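HepaRG, 48 h exposure, 8-pt half-log series from 100 uM, 0.5% DMSO vehicle; EGR1 transcript by TaqMan qRT-PCR (Fluidigm array), housekeeping-normalized; bidirectional fit relative to DMSO baseline.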

Read-out in test [12]: Ezrin (EZR), EZR (gene 7430)
In words: LTEA_HepaRG_EZR: Life Technologies and Expression Analysis (LTEA) Assay for Ezrin (EZR) using HepaRG (AID 2283491). In short, it runs like this: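 Read-out is EZR transcript level by qRT-PCR, normalized to three housekeeping genes and fitted bidirectionally against the DMSO control. Human HepaRG cells received test chemicals for 48 h at eight half-log concentrations up to 100 uM in 0.5% DMSO.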

Read-out in test [13]: Cytochrome P450 3A7 (Homo sapiens) (UniProt P24462)
In words: LTEA_HepaRG_CYP3A7: Life Technologies and Expression Analysis (LTEA) Assay for CYP3A7 using HepaRG (AID 2283492). In short, it runs like this: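 HepaRG cells plated 48 h, then dosed in serum-free induction medium for 48 h at 8 concentrations (top 100 uM, half-log steps, 0.5% DMSO). CYP3A7 mRNA by qRT-PCR, normalised to ACTB/GAPDH/POLR2A; bidirectional fit versus DMSO.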

Read-out in another test: CYP3A5 (gene 1577)
In words: LTEA_HepaRG_CYP3A5: Life Technologies and Expression Analysis (LTEA) Assay for CYP3A5 using HepaRG (AID 2283493). In short, it runs like this:
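Readout was CYP3A5 mRNA by qRT-PCR. HepaRG cultures were exposed for 48 h in serum-free induction medium to chemicals at up to 100 uM, and responses were fitted in both directions relative to DMSO vehicle.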

Read-out in test [14]: Fatty Acid-Binding Protein 1 (FABP1), FABP1 (gene 2168)
The test can be described thus: LTEA_HepaRG_FABP1: Life Technologies and Expression Analysis (LTEA) Assay for Fatty Acid-Binding Protein 1 (FABP1) using HepaRG (AID 2283494). In short, it runs like this:
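qRT-PCR readout of FABP1 transcript (normalized to three housekeeping genes) after 48 h chemical exposure of HepaRG cells; eight concentrations, half-log steps, max 100 uM, 0.5% DMSO vehicle; gain or loss fitted relative to DMSO baseline.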

This passage reports AC50 and outcome results from PubChem BioAssay (EPA / NIEHS).

Active and inactive are the calls of the source. The calls were made as follows: active = hit-call score of the fitted dose curve at least 0.9, where 1 is the maximum; inactive = score below 0.9.

Cytochrome P450 2C19 (Homo sapiens), sequence (P33261 whole entry, looked up): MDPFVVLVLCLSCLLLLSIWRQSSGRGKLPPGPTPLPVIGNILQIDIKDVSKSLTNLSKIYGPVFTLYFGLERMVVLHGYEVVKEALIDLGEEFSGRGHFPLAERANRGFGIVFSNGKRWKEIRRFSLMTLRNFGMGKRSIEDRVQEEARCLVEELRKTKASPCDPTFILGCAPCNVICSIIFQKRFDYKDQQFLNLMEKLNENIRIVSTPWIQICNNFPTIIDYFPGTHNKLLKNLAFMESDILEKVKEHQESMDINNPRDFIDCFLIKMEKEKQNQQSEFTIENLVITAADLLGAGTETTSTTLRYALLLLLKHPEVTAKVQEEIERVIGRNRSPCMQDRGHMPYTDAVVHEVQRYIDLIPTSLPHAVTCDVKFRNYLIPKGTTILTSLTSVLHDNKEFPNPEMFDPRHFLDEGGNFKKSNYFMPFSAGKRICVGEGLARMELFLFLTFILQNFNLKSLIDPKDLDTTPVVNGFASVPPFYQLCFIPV
Apoptosis regulator Bcl-2 (Homo sapiens), sequence (P10415 whole entry, looked up): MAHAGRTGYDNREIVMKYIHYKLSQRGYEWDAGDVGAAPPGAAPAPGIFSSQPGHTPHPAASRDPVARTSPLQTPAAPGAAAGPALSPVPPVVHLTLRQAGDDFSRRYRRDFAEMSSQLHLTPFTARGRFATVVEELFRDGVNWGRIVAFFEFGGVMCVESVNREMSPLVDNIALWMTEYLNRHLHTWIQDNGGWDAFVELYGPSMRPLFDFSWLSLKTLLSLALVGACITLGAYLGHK
Caspase-3 (Homo sapiens), sequence (P42574 whole entry, looked up): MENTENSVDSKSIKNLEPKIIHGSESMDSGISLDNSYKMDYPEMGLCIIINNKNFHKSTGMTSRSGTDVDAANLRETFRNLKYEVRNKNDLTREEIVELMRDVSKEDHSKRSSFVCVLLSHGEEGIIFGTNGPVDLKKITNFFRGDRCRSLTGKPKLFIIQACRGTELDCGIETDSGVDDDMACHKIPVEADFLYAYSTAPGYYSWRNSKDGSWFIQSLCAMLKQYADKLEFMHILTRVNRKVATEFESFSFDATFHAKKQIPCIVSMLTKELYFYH
Cytochrome P450 3A4 (Homo sapiens), sequence (P08684 whole entry, looked up): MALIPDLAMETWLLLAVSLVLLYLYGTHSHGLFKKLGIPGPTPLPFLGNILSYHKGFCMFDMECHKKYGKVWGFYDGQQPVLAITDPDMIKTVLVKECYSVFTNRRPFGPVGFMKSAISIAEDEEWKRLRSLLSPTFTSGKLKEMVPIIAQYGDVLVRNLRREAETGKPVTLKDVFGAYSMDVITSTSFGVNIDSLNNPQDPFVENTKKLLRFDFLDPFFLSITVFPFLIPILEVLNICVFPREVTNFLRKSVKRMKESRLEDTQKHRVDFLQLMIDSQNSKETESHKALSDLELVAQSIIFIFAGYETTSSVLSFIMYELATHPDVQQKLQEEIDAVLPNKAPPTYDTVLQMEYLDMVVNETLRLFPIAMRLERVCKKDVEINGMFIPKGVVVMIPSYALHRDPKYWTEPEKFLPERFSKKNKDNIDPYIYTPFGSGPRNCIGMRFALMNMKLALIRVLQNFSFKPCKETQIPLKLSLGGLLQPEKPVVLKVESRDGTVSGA
Cytochrome P450 3A7 (Homo sapiens), sequence (P24462 whole entry, looked up): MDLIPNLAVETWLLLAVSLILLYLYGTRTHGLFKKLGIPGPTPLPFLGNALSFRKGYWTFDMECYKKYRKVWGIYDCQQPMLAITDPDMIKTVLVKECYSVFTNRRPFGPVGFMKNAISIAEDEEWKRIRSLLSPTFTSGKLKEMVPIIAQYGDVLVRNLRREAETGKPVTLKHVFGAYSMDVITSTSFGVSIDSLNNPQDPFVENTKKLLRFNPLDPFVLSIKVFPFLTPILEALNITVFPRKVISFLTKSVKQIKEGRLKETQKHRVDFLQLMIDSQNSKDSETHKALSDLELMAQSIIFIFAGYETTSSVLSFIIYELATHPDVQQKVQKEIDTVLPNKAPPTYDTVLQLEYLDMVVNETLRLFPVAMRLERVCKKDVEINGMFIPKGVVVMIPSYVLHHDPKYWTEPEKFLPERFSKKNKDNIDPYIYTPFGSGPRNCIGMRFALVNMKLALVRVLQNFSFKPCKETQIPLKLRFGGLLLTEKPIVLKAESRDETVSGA

`O=C(O)Cc1cc(I)c(Oc2cc(I)c(O)c(I)c2)c(I)c1`: the half-maximal activity concentration (AC50) (usually the midpoint of the concentration-response curve, whichever way the signal moves) in [1] was 21.7 µM (active); in test [4] it was 0.0864 µM (active); in test [5], 56.7 µM (active); in [6], 55.3 µM (active); in test [7], 62.7 µM (active); in the test with CYP2C8 (gene 1558), 61.5 µM (active). For the same molecule, the AC50 with CYP2C9 (gene 1559) is 53.8 µM (active); with CYP2E1 (gene 1571) it was 6.65 µM (active); with CYP4A11 (gene 1579), 53.2 µM (active); in test [8] it was 50.7 µM (active); in test [9] it was 51.9 µM (active); in test [10], 57.3 µM (active). Moreover, the AC50 in test [11] is 51.6 µM (active); in test [13], 45.4 µM (active); with CYP3A5 (gene 1577), 26.7 µM (active); in test [14], 62 µM (active). For the same molecule, the molecule was called inactive (in [2]; in the test with Caspase-3 (Homo sapiens); in [3]; in test [12]).

With `CCCCCCC(=O)O`, the call (in [1]; in the test with Caspase-3 (Homo sapiens); in [3]; in [5]; in test [6]; in [7]) was inactive. Besides, the result (in the test with CYP2C8 (gene 1558); with CYP2C9 (gene 1559); with CYP2E1 (gene 1571); in the test with CYP4A11 (gene 1579); in test [8]; in test [9]) was inactive. Moreover, the molecule was classed as inactive (in test [10]; in test [11]; in test [12]; in test [13]; with CYP3A5 (gene 1577); in test [14]). Also, the AC50 in test [4] was 50 µM (active).

For `CCCCC(CC)COC(=O)CCCCC(=O)OCC(CC)CCCC` (stereo not drawn), the molecule was called inactive (in [1]; in [2]; in the test with Caspase-3 (Homo sapiens); in test [3]; in test [4]; in [5]). For the same molecule, the outcome (in test [6]; in test [7]; with CYP2C8 (gene 1558); with CYP2C9 (gene 1559); with CYP2E1 (gene 1571); with CYP4A11 (gene 1579)) was inactive. Further, the result (in [8]; in test [9]; in test [10]; in test [11]; in [12]; in the test with CYP3A5 (gene 1577)) was inactive. Moreover, the molecule was classed as inactive in test [14].
